Only some compounds are listed: those with a hit (about 2.4% of all), similar ones and a draw of the others.
D2 PAM-1 = positive allosteric modulators of human D2 dopamine receptor. P14416. HEK293 T-REx D2, calcium flux, EC20 dopamine potentiation. potentiation, % at 10 µM. actives 0.34% (n = 340,000);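 active means potentiation over 3 SD above the plate norm, cut at about 30% in these data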
Target sequence (P14416 whole entry, looked up): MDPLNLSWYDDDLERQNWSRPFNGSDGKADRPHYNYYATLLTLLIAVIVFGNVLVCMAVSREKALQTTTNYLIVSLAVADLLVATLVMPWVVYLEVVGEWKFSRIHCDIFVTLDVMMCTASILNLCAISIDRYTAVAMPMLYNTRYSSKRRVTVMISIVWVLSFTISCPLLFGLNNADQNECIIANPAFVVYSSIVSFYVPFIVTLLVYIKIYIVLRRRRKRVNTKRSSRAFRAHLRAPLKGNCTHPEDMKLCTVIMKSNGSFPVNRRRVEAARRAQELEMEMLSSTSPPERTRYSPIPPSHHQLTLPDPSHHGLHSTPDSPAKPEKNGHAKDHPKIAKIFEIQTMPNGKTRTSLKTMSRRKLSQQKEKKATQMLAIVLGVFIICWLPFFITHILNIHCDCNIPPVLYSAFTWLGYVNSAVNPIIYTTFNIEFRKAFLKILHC
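Calcium flux readout, no-wash dye, 1 read/s. Inducible HEK293 Trex D2 line, overnight 30 C. Compound alone 180 s (agonist flags), then EC20 dopamine, another 180 s to score potentiation.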
D2 ag-1 = human D2 receptor agonism in beta-arrestin assay. activation, % (no concentration beside the values). DiscoveRx PathHunter D2 beta-arrestin, luminescence, 90 min; 100% = 57 uM dopamine signal. P14416. actives 0.084% (n = 360,000); in the data active means activation above about 40%; inconclusive means between about 15% and that limit
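DiscoveRx PathHunter D2 beta-arrestin cells (2,100/well) attached overnight, then compound-stimulated 90 min at 37 C in HBSS/10 mM HEPES/0.1% Tween-20 buffer; beta-galactosidase complementation read by luminescence after 1 h at ambient temperature. Dopamine 57 uM final (EC100) as control.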
D2 PAM-2 = human D2 receptor positive allosteric modulation. P14416. actives 0.23% (n = 360,000). DiscoveRx D2 beta-arrestin cells, luminescence, 90 min; 100% = 57 uM dopamine signal. potentiation, % (concentration not given with the values); in the data active means potentiation above about 50%; inconclusive means mostly about 30% to 49%
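PathHunter D2 cells, attached overnight at 37 deg C, received compound in DMSO plus dopamine at EC20 (50 nM final) for 90 min at 37 deg C. Beta-arrestin recruitment was read as luminescence after 1 h with detection reagent at ambient temperature.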
D2 antagonist = antagonists of human D2 dopamine receptor; P14416; HEK293 TREx D2 cells, calcium flux, dopamine EC80; inhibition, % at 10 µM; actives 2% (n = 340,000); in the data active means inhibition above about 30%; inactive means below that, where a call was filed
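Antagonism is scored as inhibition of an EC80 dopamine-evoked calcium signal in a force-coupled, tetracycline-inducible HEK293 T-REx D2 line, with compound present 180 s before agonist.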
D2 ag-2 = agonists of human D2 dopamine receptor; HEK293 T-REx D2 cells, calcium flux agonist mode; activation, % at 2 µM; actives 0.53% (n = 340,000);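 active means activation over 3 SD above normal in the single-dose calcium agonist read, cut at about 30% in these data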
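Agonism scored from kinetic calcium signal (1 read/sec, 180 s) following compound pin transfer, after a 10 s baseline. Cells: HEK293 Trex line expressing inducible D2 receptor coupled to calcium, dye-loaded after overnight culture at 30 C.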
A number is an active result; . = inactive; ? = inconclusive; / = not tested or not shown.

SMILES	D2 PAM-1	D2 ag-1	D2 PAM-2	D2 antagonist	D2 ag-2
COc1ccccc1C(=O)N1CCC(N2CCN(c3ccccc3OC)CC2)CC1	.	.	.	37.7	.
c1ccc(CN2CCC(Nc3ncnc4sccc34)CC2)cc1	.	.	.	77	.
[S-]C(=Nc1ccc(Cl)cc1)N[n+]1ccccc1	.	.	.	62	.
Cc1cc(NC(=O)c2ccccc2F)nc2c1c(=O)oc1ccccc12	42	.	.	.	.
Cc1csc2nc(COC(=O)c3cccc(NC(=O)c4cccc(Cl)c4)c3)cc(=O)n12	.	/	/	/	.
COc1ccccc1NC(c1ccc(Cl)cc1)c1nnc(-c2cccc(F)c2)o1 (stereo not drawn)	.	/	/	/	.
CCCNC(=S)NC1CC2CCC(C1)N2Cc1ccccc1 (stereo not drawn)	.	.	.	67	.
O=C(NCCS(=O)(=O)N1CCN(c2ccccc2F)CC1)c1ccco1	.	.	.	.	.
Cc1cc(-c2ccc(C(C)C)c(S(=O)(=O)Nc3ccccn3)c2)on1	.	.	.	31	.
CC(C)(C)C1CCC(C(=O)Nc2ccc(N3CCOCC3)cc2N2CCOCC2)CC1 (stereo not drawn)	.	.	.	31	.
COc1ccc(-c2coc3c(C(=O)NCc4ccc(OC)c(OC)c4)cccc23)c(C)c1	/	.	.	/	/
C=C1C(=O)C=C2CN(C(=O)c3ccccc3)[C@@](Cc3ccc(F)cc3)(C(=O)OC)[C@@H]12	.	.	.	44.1	.
CCOc1ccc(CNC(=O)c2cnc3sc(N4CCC(C)CC4)nn3c2=O)cc1OC	.	/	/	/	.
Cc1ccc(NC(=O)C2CCN(S(=O)(=O)c3cccc4nonc34)CC2)cc1	.	.	.	/	/
CC1CN(C(=O)CCC(=O)N2CCN(c3cccc(C(F)(F)F)c3)CC2)c2ccccc2O1 (stereo not drawn)	30.1	.	.	40.7	.
COc1ccc(Cl)cc1NC(=O)CSc1nnc(COc2ccccc2)n1C	.	.	.	43	.
COc1ccc(C2C(C(=O)c3cccs3)=C(O)C(=O)N2c2cccc(C)n2)cc1 (stereo not drawn)	.	.	.	.	.
CN(Cc1ccccc1)C(=O)C1CCN(S(=O)(=O)c2ccc3nc4c(c(C(=O)O)c3c2)CCCC4)CC1	.	.	.	.	.
Cc1ccc(NC(=O)C(C)N2CCCC2)cc1Cl (stereo not drawn)	.	.	.	33	.
COc1ccc(Br)cc1S(=O)(=O)n1c([N+](=O)[O-])cnc1C	.	.	.	34	.
NC(=O)C[n+]1cccc(CNC(=O)c2ccc(OC(F)F)cc2)c1	.	.	.	32	.
CCc1ccccc1NC(=O)CN(c1cc(C(F)(F)F)ccc1Cl)S(=O)(=O)c1ccccc1	.	/	/	/	.
Fc1ccc2nc(-c3ccccc3)ccc2c1	/	.	.	/	/
CC[C@H](C)[C@H](NC(=O)[C@H](Cc1ccc(O)cc1)NC(=O)[C@@H](N)C(C)C)C(=O)N[C@@H](Cc1cnc[nH]1)C(=O)N1CCC[C@H]1C(=O)N[C@@H](Cc1ccccc1)C(=O)O	.	.	.	34	.
CC(C)Oc1ccc(C2CC(=O)N(c3ccccc3)C2=O)cc1 (stereo not drawn)	/	.	.	/	/
SMILES	D2 PAM-1	D2 ag-1	D2 PAM-2	D2 antagonist	D2 ag-2
Cc1cccn2c(=O)cc(CSc3nnc(NC(=O)c4ccc(F)cc4)s3)nc12	.	/	/	/	.
CCOc1ccccc1NS(=O)(=O)c1ccc2c(c1)CC(C)N2C(=O)C1CCC1 (stereo not drawn)	.	/	/	/	.
N#Cc1cc(C(=O)c2cc(F)ccc2O)cn(-c2nccs2)c1=O	.	.	.	34.2	116.4
Cc1cccn2c(=O)nc(SCC(=O)N3CCCCC3)nc12	.	.	.	.	.
CC(=O)N1CCN(S(=O)(=O)c2cccc(C(=O)Nc3ccc(C)cn3)c2)CC1	.	.	.	.	.
COc1ccc(N2CCN(c3nc(Nc4ccc(F)cc4)nc(OC)n3)CC2)cc1	33	/	/	.	.
Clc1cccc(-c2cc3nc4c(c(N5CCN(c6cnccn6)CC5)n3n2)CCCC4)c1	.	.	.	41.2	.
CN1CCN(C(=O)c2c(O)c3cccc4c3n(c2=O)CC4)CC1	.	.	.	.	.
c1ccc(N2CCN(CC3CCCCC3)CC2)cc1	.	?	.	68	71
Cn1c(C(=O)NCCN2CCc3ccccc3C2)cc2c(=O)n(C)c3ccccc3c21	.	.	.	48	.
O=C(CN1CCC(NC(=O)C2CC2)CC1)Nc1cccc(F)c1	.	.	.	31	.
Cn1c(N)c(C(=O)CSc2nnc(-c3ccccc3F)n2N)c(=O)n(C)c1=O	.	.	.	34	.
O=C(CCC1CCCCC1)Nc1ccc(C(=O)c2ccncc2)cc1	.	.	.	47.7	.
CCN(CC)S(=O)(=O)c1nnc(NC(=O)COc2ccccc2F)s1	.	/	/	/	.
COc1cccc(CNC(=O)c2cc3c(s2)-c2c(C)cccc2OC3)c1	.	/	/	/	.
CN(C(=O)c1cccnc1)c1nnc(-c2ccccn2)s1	.	.	.	.	.
CN1CCN(S(=O)(=O)c2cccc(C(=O)Oc3ccc(C(C)(C)C)cc3)c2)CC1	.	.	.	34	.
c1ccc(-c2cnn3c(-c4ccccc4)c(-c4ccccc4)nc3n2)cc1	.	.	.	39.1	137.2
Cc1cc(NC(=O)CCC(=O)N(C2CC2)C2(C(=O)NC3CCCC3)CCC(C)CC2)no1 (stereo not drawn)	.	.	.	37.2	.
c1ccc(COc2ccc(OCCCCN3CCCCC3)cc2)cc1	.	.	.	.	.
O[C@@H]1CN(CC2CCCCC2)[C@@H](c2ccccc2)C[C@H]1n1cc(-c2ccc(F)cc2)nn1	/	.	.	/	/
Cc1ccccc1-c1noc(N)c1C#N	.	.	76	.	.
CCOc1ccc(NC(=O)CCC(=O)NNS(=O)(=O)c2ccccc2[N+](=O)[O-])cc1	.	.	.	.	105
Cc1cc(NC(=O)c2cc(-c3cccs3)nc3ccccc23)no1	.	.	.	37	.
CCN(Cc1ccccc1)Cc1c(O)ccc2oc(C)c(C(=O)Nc3ccccc3C)c12	.	/	/	/	.
SMILES	D2 PAM-1	D2 ag-1	D2 PAM-2	D2 antagonist	D2 ag-2
OC(C#CCCN1CCCCC1)(c1ccccc1)c1ccccc1	.	.	.	33.4	.
Cc1cccc(C)c1NC(=O)CN1C(=O)N(C)Cc2ccccc21	.	.	.	45	.
COC(=O)CCCCCNc1ccc(C(=O)OC)cc1N	.	.	.	.	37
COc1cccc(/C=N/NC(=O)c2cc3c(OC)ccc(OC)c3[nH]2)c1O	.	.	52	.	.
CCOc1ccc(/C=C/c2nc(C#N)c(Nc3ccc(OC)cc3)o2)cc1	.	/	/	/	.
COc1ccccc1NC(=O)/C(C#N)=C/c1c(C)nn(-c2ccc(F)cc2)c1Cl	.	.	.	.	32

From PubChem
